Assay outcomes as filed in PubChem.
Most compounds without a hit are left out; they make up all but 1.2% or so of the library.
Avidin fluor: avidin bead compound fluorescence profile; Avidin beads, compound fluorescence 488/530 nm, flow cytometry; active compounds read high; fluorescence (KMESF) at 10 µM; 0.38% of 220,000 active; in the data active = fluorescence above about 47
GSH fluor: compound fluoresces at 488/530 nm on GSH beads; GSH beads flow cytometry, compound fluorescence 488/530 nm; active compounds read high; fluorescence (KMESF) at 10 µM; 0.25% of 190,000 active; in the data active = fluorescence above about 89;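 note: glutathione beads carrying GST-tagged Bcl family fusion proteins plus one bare bead set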
RGS7-Gao reg: modulates binding of RGS7 to human Galphao. Multiplexed bead flow cytometry; actives lie on both sides. P09471. 0.35% of 220,000 active. binding response (% of control), % at 10 µM; in the data active = binding response below about 49% or above about 150%; inconclusive = no clear call, values can overlap the other calls; inactive = in between;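 note: fluorescent Galphao held in activated GDP-AlF4 state binding bead-coupled RGS7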
Target sequence (P09471 whole entry, looked up): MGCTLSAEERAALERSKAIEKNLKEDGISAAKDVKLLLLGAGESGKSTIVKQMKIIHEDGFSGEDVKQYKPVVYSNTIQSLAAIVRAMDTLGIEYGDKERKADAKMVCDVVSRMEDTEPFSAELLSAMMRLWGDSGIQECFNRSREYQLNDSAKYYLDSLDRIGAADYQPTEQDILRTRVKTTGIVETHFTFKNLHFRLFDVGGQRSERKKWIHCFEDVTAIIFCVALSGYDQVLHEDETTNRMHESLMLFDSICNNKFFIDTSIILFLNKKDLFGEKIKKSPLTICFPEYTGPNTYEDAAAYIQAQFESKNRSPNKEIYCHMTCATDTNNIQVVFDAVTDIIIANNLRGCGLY
RGS8-Gao: modulates binding of RGS8 to human Galphao; P09471; AID 1423; 0.34% of 220,000 active; response (percent of control binding), % at 10 µM; multiplexed bead flow cytometry; actives lie on both sides; in the data active = response below about 60% or above about 140%; inactive = in between;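 note: Galphao activated as the GDP aluminium fluoride complex binding bead-coupled RGS8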
RGS16-Gao HTS: modulates binding between human RGS16 and Galphao; O15492+P09471; bead-based flow cytometry RGS16-Galphao binding, fluorescence; actives lie on both sides; binding response (% of control), % at 10 µM; 0.38% of 220,000 active;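 note: Galphao activated by GDP with aluminum fluoride before binding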
RGS4-Gao reg: human RGS4-Galphao interaction regulation. Multiplexed bead flow cytometry, RGS4-Galphao binding; actives lie on both sides. AID 1415. P09471. binding response (% of control), % at 10 µM. 0.33% of 220,000 active; in the data active = binding response below about 49% or above about 150%; inactive = in between;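 note: fluorescent Galphao activated with aluminum fluoride binding bead-coupled RGS4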
RGS4-Gao HTS: modulates binding between human RGS4 and Galphao; 99% of 1,600 active; RGS4–Galpha-o binding response, % at 10 µM; multiplexed bead flow cytometry, RGS–Galpha-o binding; AID 1504; shares compounds with RGS16-Gao HTS;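 note: fluorescently labeled Galpha-o bound to GDP with aluminium fluoride binding biotinylated RGS beads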
Avidin counter: interferes with biotinylated probe binding to avidin beads; shares compounds with RGS16-Gao HTS; streptavidin beads, fluorescein-biotin binding, flow cytometry; inhibition, % at 10 µM; 1,700 tested, under 10 active;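 active = inhibition above 50%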;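 note: median green fluorescence of gated singlet beads compared with DMSO control wells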
RGS8-Gao confirm: confirmation of regulators of human RGS8-Galphao interaction | AID 1836 | bead-based flow cytometry RGS8-Galphao binding, fluorescence; actives lie on both sides | binding response (% of control), % at 10 µM | 3% of 1,700 active | shares compounds with RGS16-Gao HTS; in the data active = binding response below about 72% or above about 130%; inactive = in between;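 note: Galphao activated as GDP AlF4 complex before binding bead RGS8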
RGS7-Gao confirm: RGS7-Galphao interaction regulation, single point confirmation; response (percent of control binding), % at 10 µM; 7.8% of 1,700 active; AID 1837; bead-based flow cytometry RGS7-Galphao binding; actives lie on both sides; shares compounds with RGS16-Gao HTS; in the data active = response below about 75% or above about 130%; inactive = in between;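 note: fluorescent Galphao activated with GDP and aluminum fluoride binding bead-coupled RGS7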
RGS16-Gao single: confirmation of regulators of human RGS16-Galphao interaction; 4% of 1,700 active; AID 1838; response (% of control binding), % at 10 µM; bead-based flow cytometry, RGS16-Galphao binding; actives lie on both sides; shares compounds with RGS16-Gao HTS; in the data active = response below about 74% or above about 130%; inactive = in between;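 note: Galphao activated as the GDP aluminium fluoride complex binding bead-coupled RGS16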
RGS4-Gao single: RGS4-Galphao interaction regulation, single point confirmation; shares compounds with RGS16-Gao HTS; RGS4-Galphao binding, multiplexed bead flow cytometry; actives lie on both sides; binding response (% of control), % at 10 µM; 4% of 1,700 active; in the data active = binding response below about 74% or above about 130%; inactive = in between
RGS19-Gao conf: confirmation of regulators of human RGS19-Galphao interaction | shares compounds with RGS16-Gao HTS | bead-based flow cytometry RGS19-Galphao binding; actives lie on both sides | response (percent of control binding), % at 10 µM | 5% of 1,700 active | AID 1841; in the data active = response below about 50% or above about 160%; inactive = in between
Target sequence (P09471 whole entry, looked up): as above
Target sequence (P49795 whole entry, looked up): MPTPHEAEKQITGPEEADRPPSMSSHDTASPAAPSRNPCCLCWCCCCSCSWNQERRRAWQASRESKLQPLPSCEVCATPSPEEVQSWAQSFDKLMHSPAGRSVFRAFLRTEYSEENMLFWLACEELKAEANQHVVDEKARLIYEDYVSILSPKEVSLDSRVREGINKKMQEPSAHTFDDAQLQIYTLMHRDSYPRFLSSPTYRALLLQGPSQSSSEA
Large screens that a line does not name were inactive (follow-up assays come after a bar, where shown); ! = not active in a repeat; [ ] = another dose, or the depositor's remark. Unless noted, the rule behind the calls is not given here.

COC(=O)C(=O)N1CC2(C)CNCC(C)(C1)C2=O	none
O=c1[nH]c(O)c(/C=C2\C=NN=C2c2ccccc2)c(=O)[nH]1	GSH fluor 266
CC1(C)CN=C(Nc2ccc(F)c(Cl)c2)S1	RGS7-Gao reg inconclusive (no result: GSH fluor)
COc1ccc(C(=O)C23CN4CN(CN(C4)C2)C3)cc1	Avidin fluor 51
Cn1nc(-c2ccc(OCC(=O)N3CCN(Cc4ccccc4)CC3)cc2)c2ccccc2c1=O	RGS7-Gao reg 42!, RGS4-Gao reg 35! | Avidin counter inactive | RGS8-Gao confirm inactive | RGS7-Gao confirm inactive | RGS16-Gao single inactive | RGS4-Gao single inactive | RGS19-Gao conf inactive
CCOP(=O)(OCC)C(NC(C)=O)C(Cl)(Cl)Cl (stereo not drawn)	none
COC(=O)c1c(C)n(Cc2ccc3c(c2)OCO3)c2ccc(O)cc12	none
CC(=NCC1CCCO1)c1c(O)n(C)c(=O)n(C)c1=O (stereo not drawn)	RGS7-Gao reg 31, RGS8-Gao 54, RGS16-Gao HTS -18, RGS4-Gao reg -9.3 | Avidin counter inactive | RGS8-Gao confirm inactive | RGS7-Gao confirm inactive | RGS16-Gao single inactive | RGS4-Gao single inactive | RGS19-Gao conf inactive
C=CCn1c(O)c(C=NCCN(C)C)c(=O)[nH]c1=O	none
O=C(COc1ccc2ccccc2c1)N1CCN(CC2CC3C=CC2C3)CC1 (stereo not drawn)	Avidin fluor 50
CC(=NCCN1CCOCC1)c1c(O)n(-c2ccccc2C)c(=O)[nH]c1=O	RGS7-Gao reg 9.2, RGS8-Gao 28, RGS16-Gao HTS 3.0, RGS4-Gao reg -2.9 (no result: Avidin fluor)
C=CCn1c(O)c(C(CC)=NCCc2ccccc2)c(=O)[nH]c1=O	none
Clc1ccc2c(c1)C(c1ccccc1Cl)=NCc1nnc(N3CCN(CCOc4ccccc4)CC3)n1-2	none
CCCCC(=O)N/N=C/c1c(O)n(-c2cccc3ccccc23)c(=O)[nH]c1=O	RGS7-Gao reg inconclusive (no result: GSH fluor)
Cc1cc(Cl)ccc1C(=O)C1CCCN(C2CCSCC2)C1 (stereo not drawn)	none
N#CC(C#N)=Cc1ccc(N2CCCC2)cc1	Avidin fluor 118, RGS7-Gao reg 668[activator], RGS4-Gao reg 184[activator] | Avidin counter inactive | RGS8-Gao confirm inactive | RGS7-Gao confirm inactive | RGS16-Gao single inactive | RGS4-Gao single inactive | RGS19-Gao conf inactive
CC(C)NS(=O)(=O)c1ccc(OCC(=O)N2CCN(C)CC2)cc1	RGS8-Gao 185[activator] | RGS4-Gao HTS 134
O=c1[nH]c(=O)n(Cc2ccc(F)cc2)c(O)c1C=NCCCO	Avidin fluor 122, RGS7-Gao reg 156[activator] | RGS4-Gao HTS 110 | Avidin counter inactive | RGS8-Gao confirm inactive | RGS7-Gao confirm inactive | RGS16-Gao single inactive | RGS4-Gao single inactive | RGS19-Gao conf inactive
CN(C)P(=NC(=S)c1cccn1C)(N(C)C)N(C)C	Avidin fluor 58
COc1ccccc1-n1c(O)c(C=Nc2c(C)n(C)n(-c3ccccc3)c2=O)c(=O)[nH]c1=O	GSH fluor 261
O=C(CSC1c2ccccc2-c2ccccc21)N/N=C/c1ccccc1O	none
CCOC(=O)c1c(C)n(Cc2ccc3c(c2)OCO3)c2ccc(O)cc12	GSH fluor 249
CN(C)P(=O)(NC(=O)c1cccn1C)N(C)C	none
Cc1ccc(-n2c(O)c(C=Nc3ccc(S(=O)(=O)N(C)C)cc3)c(=O)[nH]c2=O)cc1	none
CCN(CC)c1ccc(/C=C2/C(=O)NC(=O)N(CC3CCCO3)C2=O)cc1 (stereo not drawn)	none
S=C1CN=C(c2ccccc2Cl)c2cc(Cl)ccc2N1	GSH fluor 119
CCC(=NCCN1CCOCC1)c1c(O)n(-c2ccccc2C)c(=O)[nH]c1=O	none
Cc1ccc2c(c1)CC1(CN2C)C(=O)NC(=O)N(c2ccc(C)c(C)c2)C1=O (stereo not drawn)	GSH fluor 256
Cc1oc(-c2ccccc2Cl)nc1CN1C(=O)CN=C(c2ccccc2)c2ccccc21	none
Cn1cccc1CN1CCN(C(=O)COc2ccccc2)CC1	none
O=C(c1ccc(Cl)cc1)C1CCCN(Cc2ccc3ncccc3c2)C1 (stereo not drawn)	none
C=CCn1c(O)c(C(C)=NCc2cc(OC)cc(OC)c2)c(=O)[nH]c1=O	none
O=C1CN=C(c2ccccc2)c2cc(Br)ccc2N1Cc1cc(=O)n2ccccc2n1	GSH fluor 184
O=C1NC(=O)N(CC2CCCO2)C(=O)/C1=C/c1cccs1 (stereo not drawn)	Avidin fluor 75, RGS7-Gao reg inconclusive, RGS4-Gao reg 185[activator] (no result: GSH fluor) | Avidin counter inactive | RGS8-Gao confirm inactive | RGS7-Gao confirm inactive | RGS16-Gao single inactive | RGS4-Gao single inactive | RGS19-Gao conf inactive
CC1(C)CSC(Nc2ccc(F)c(Cl)c2)=N1	GSH fluor 253
O=c1[nH]c(=S)n(C2CCCCC2)c(O)c1/C=N/N1CCOCC1	RGS7-Gao reg inconclusive (no result: GSH fluor)
C=CCn1c(O)c(C(C)=NCCc2ccccc2)c(=O)[nH]c1=O	Avidin fluor 51
O=c1[nH]c(=O)n(Cc2ccc(F)cc2)c(O)c1C=NCCCn1ccnc1	none
Brc1ccc(CN2CCNCC2)s1	GSH fluor 269
CCCCc1ncc(CN2CCCC(C(=O)c3ccc(SC)cc3)C2)[nH]1 (stereo not drawn)	none
CN(C)CCN=Cc1c(O)n(-c2cccc(C(F)(F)F)c2)c(=O)[nH]c1=O	GSH fluor 266
Cc1ccc(NP(=O)(Oc2ccccc2F)Oc2ccccc2F)cc1	Avidin fluor 48
